Assay outcomes deposited in PubChem by National Center for Advancing Translational Sciences (NCATS).
Cycloheximide cs – counter-screen for Shiga toxin inhibitors: cycloheximide protein synthesis inhibition; max response, %; cell reporter, cycloheximide protein synthesis inhibition counterscreen; actives 12% (n = 300,000); in the data active means max response mostly above about 13%, no sharp cut-off; inactive means mostly below about 14%; further: read at 38.3 µM for the half of the compounds with a filed dose; 0% is about no effect
Shiga inhibitor – Shiga toxin inhibition; Vero cells, Shiga toxin protein synthesis inhibition reporter; inhibition, % at 38.7 µM; actives 9.2% (n = 290,000); AID 2315; in the data active means inhibition mostly above about 28%, no sharp cut-off; inactive means mostly below about 43%; further: 0% is about no effect
MARV entry inh – Marburg virus entry inhibition | Marburg virus pseudotyped entry inhibition, cell reporter | Potency, µM (doses to about 37.8 µM), inactives show top-dose activity change, negative = inhibition, hits mostly inhibitors | actives 1.8% (n = 300,000); calls by dose curve; tested in HEK293 cells; further: potency means the concentration at half of the fitted maximal effect; on the % scale 0 is the no-effect control and ±100 the full control effect
Pf growth 48h – inhibits P. falciparum growth in the first generation, 48 h | Potency, µM (series often up to 28.7 µM), for inactives: top-dose activity change, negative = inhibition, usual class: inhibitors | AID 504832 | actives 5.9% (n = 310,000) | P. falciparum luciferase growth in erythrocytes, 48 h; further: potency means the concentration at half of the fitted maximal effect; on the % scale 0 is the no-effect control and ±100 the full control effect
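Read-out is firefly luciferase luminescence from an integrated reporter in P. falciparum, so falling signal marks reduced parasite growth. Infected erythrocytes were at 2% hematocrit and 0.1% parasitemia (final) in Albumax-supplemented RPMI 1640.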
Pf growth 96h – P. falciparum growth inhibition at 96 hours. P. falciparum luciferase reporter growth, 96 h. Potency, µM (doses to about 28.7 µM), without a hit: top-dose activity change, negative = inhibition, actives largely listed as inhibitors. actives 6.9% (n = 320,000). AID 504834; further: potency means the concentration at half of the fitted maximal effect; on the % scale 0 is the no-effect control and ±100 the full control effect
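96 h incubation, 37 C, 5% CO2, of luciferase-reporter P. falciparum-infected RBCs (2% hematocrit, 0.05% parasitemia final) with test compounds; endpoint luminescence.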
Lassa entry inh – blocks Lassa virus binding to or entry into cells | Lassa virus pseudotype entry inhibition, cell reporter | Potency, µM (titrated, usually from 37.9 µM), for the others: at the top dose activity change, negative = inhibition, usual class: inhibitors | actives 1.2% (n = 300,000) | AID 540256; calls by dose curve; tested in HEK293 cells; further: potency means the concentration at half of the fitted maximal effect; on the % scale 0 is the no-effect control and ±100 the full control effect; nearly all actives have a fitted effect of over 50% in size
* = called active by the depositor; ? = inconclusive; . = no result shown; [ ] = remark or other dose. Hits are enriched below; roughly 19% of the tested compounds scored in any of these assays. Unless noted, the call rests on the fitted dose curve; in most records, active means well fitted inhibition curve with a large enough effect; inconclusive means small, poorly fitted or top-dose-only effect, or another doubt; inactive means no such curve, though single readings can be large or run the other way.

SMILES	Cycloheximide cs	Shiga inhibitor	MARV entry inh	Pf growth 48h	Pf growth 96h	Lassa entry inh
N#Cc1ccccc1OCC(=O)NC(=O)NCc1ccco1	26*	57*	.	112%	171%	.
COc1ccccc1CC(=O)NC(=O)c1ccccc1O	4	-4	?	.	-25%	?
O=C(O)c1ccccc1C(=O)Nc1c(-c2ccccc2)nc2ccccn12	27*	18	.	9%	19%	.
Oc1ccc2c(ccc3[nH]cnc32)c1	28*	51*	.	?	62%	.
CCOc1ccccc1CNC(=O)c1cc2oc3ccccc3c2n1C	3	24	?	?	.	?
O=C(Cn1c(NCCO)nc2ccccc21)NCCc1ccccc1	1	-5	-2%	12%	?	6%
C/C(N)=C(/C#N)C(=O)CSc1nc2ccccc2c(=O)n1-c1ccc(C)cc1	5	-1	.	-12%	-23%	.
CC(=O)Nc1ccc(S(=O)(=O)NCCC(=O)OCC(=O)c2ccc(Br)cc2)cc1	.	.	4%	15%	11%	?
CC(=O)NN1C(=O)/C(=C/c2ccc(C(C)C)cc2)SC1=S	16*	19	?	11%	46%	?
C[C@H]1O[C@H](O[C@H]2[C@H](O[C@@H]3CC[C@@]4(C)C(CC[C@]5(C)C4CC=C4[C@@H]6CC(C)(C)CC[C@]6(C(=O)O[C@@H]6O[C@H](CO)[C@@H](O)[C@H](O)[C@H]6O)CC[C@]45C)C3(C)C)O[C@H](C(=O)O)[C@@H](O)[C@@H]2O)[C@@H](O)[C@@H](O)[C@@H]1O (some centres not stated)	.	.	.	13%	0%	.
Cc1cc(Nc2ccc(C)c(C)c2)n2nc(C)nc2n1	-3	14	.	0.74µM*	?	.
COc1ccc(C(C(=O)NC2CCCC2)N(C(=O)c2ccoc2C)c2ccc(C)cc2)cc1 (configuration not stated)	-2	-5	-25%	10µM*	?	?
CC(=O)c1cccc(-n2c(CCC(=O)O)ccc2-c2cccs2)c1	26*	52	11%	?	?	4%
COc1ccc(-c2csc(NC(=O)Cc3cccc4ccccc34)c2C(=O)O)cc1	7	18	14%[46.1 µM]	-13%	3%	-7%
Cc1ccc(C(C(=O)NCC2CCCO2)N(C(=O)c2snc(C(N)=O)c2N)c2ccc(F)cc2)o1 (configuration not stated)	1	-7	?	?	?	?
CNCCOCC(O)CSc1ccccc1 (configuration not stated)	-6	27	-4%	13%	.	2%
Cc1ccc(N2C(=O)NC(=O)/C(=C\C=C\c3ccco3)C2=O)cc1C	18*	12	?	11%	9%	?
CC(C)(C)n1nnnc1C(c1cccs1)N1CCCC2(CCCCC2)C1 (configuration not stated)	-4	-2	?	5.2µM*	?	-30%
COc1ccc(CCCC(=O)NCc2ccccc2)cc1C	2	-3	-26%	-4%	?	8.2µM*
COc1ccc(-c2nc3c4ccccc4ccn3c2C=O)cc1	1	-11	4%[46.1 µM]	16%	-1%	14%
O=C(Nc1cccn(Cc2c(Cl)cccc2Cl)c1=O)c1ccc(Cl)cc1Cl	8	21	-28%	?	7%	-26%
CCn1c(=N)n(CC(=O)C(C)(C)C)c2ccccc21	0	-14	-14%	.	9.3µM*	3%
Cc1ccc(-n2ncc3c2CCCC3NC(=O)c2ccoc2)cc1C (configuration not stated)	-3	-3	?	?	?	-30%
COCCNC(=S)N1CCc2cc(OC)c(OC)cc2C1COc1ccc(F)cc1 (configuration not stated)	7	-16	-17%[46.1 µM]	?	35%	-5%[46.1 µM]
Cc1nnc(SCc2ccc(C(=O)O)cc2)s1	-6	-7	-14%	.	.	24%
SMILES	Cycloheximide cs	Shiga inhibitor	MARV entry inh	Pf growth 48h	Pf growth 96h	Lassa entry inh
COC(=O)c1ccccc1NC(=O)c1ccc2nc(CCc3ccccc3)oc2c1	.	.	.	.	.	0%[46.1 µM]
Cc1cc(C)c(NC(=O)CC(=O)c2ccccc2)c(Cl)c1	22*	65*	4%[46.1 µM]	19%	8%	22%[46.1 µM]
COc1cc2ncn(-c3cc(OCc4ccccc4Cl)c(C(N)=O)s3)c2cc1OC	.	.	.	.	.	0.63µM*
C[C@H]1[C@H](C)CC[C@]2(C(=O)O)CC[C@]3(C)C(=CC[C@@H]4[C@@]5(C)CC[C@H](O)C(C)(C)[C@@H]5CC[C@]43C)[C@H]12	-4	-9	.	4%	37%	.
Nn1c(SCc2ccccc2)nnc1-c1ccco1	9.3*	2	.	37%	-13%	.
COc1ccc(OCc2nnc(SCC(=O)N(C)Cc3ccccc3)n2N)cc1	9	13	27%[46.1 µM]	-2%	-11%	.
COc1cccc(C(=O)NNC(=O)c2ccc3ccccc3c2)c1	.	.	-20%	.	.	2%
Cn1nc(C(=O)NNC(=O)c2cccc(Cl)c2)ccc1=O	.	.	-4%	.	.	14%
Cc1ccc(-c2c(CC(=O)O)c(C)nc3sc4c(c23)CCCC4)cc1	-5	-8	.	15%	7%	.
CC(C)(CNC(=O)c1ccccc1F)CNC(=O)c1ccccc1F	.	.	2%[46.1 µM]	.	.	-27%[46.1 µM]
COc1ccccc1NC(=O)c1sc2nc(-c3ccco3)ccc2c1N	20*	70	?	13%	.	2%
Cc1noc(C)c1-c1ccc2ncnc(NCc3cc(F)cc(F)c3)c2c1	-2	4	.	.	.	.
CN1CCCC(OC(=O)c2ccc(S(=O)(=O)N(C)C)cc2)C1 (configuration not stated)	-2	12	.	-20%[0.00184 µM]	38%	.
CSc1ncc(C(=O)Nc2ccc(C(C)=O)cc2)c(-c2ccccc2)n1	41*	51*	.	13%	?	15%[46.1 µM]
O=C(Nc1ccc(Oc2ccc3ccccc3c2)cc1)c1ccco1	7	47	?	2.1µM*	.	-36%
COc1ccc(-c2[nH]ncc2/C=C(/C#N)C(=O)NC2CCCCC2)cc1	6	-6	?	.	7.4µM*	?
CC(C)CNC(=S)N1CCN(c2nc(-c3ccc(Cl)cc3)cs2)CC1	4	-5	?	-8%	10µM*	17%[46.1 µM]
COC(=O)c1ccc(NC(=O)C[n+]2ccccc2)cc1	2	10	4%[46.1 µM]	-5%	13µM*	15%[46.1 µM]
COc1cccc(N2CCN(C(=O)c3cccc(N4C(=O)NC5CC4(C)Oc4c(OC)cccc45)c3)CC2)c1 (configuration not stated)	-10	-2	-6%[46.1 µM]	?	-18%	?
Cc1cccnc1NC(=O)NC(=O)c1ccc(C(C)(C)C)s1	38*	63*	.	?	31%	.
N=C1c2ccccc2CN1NC(=O)C1CC1	-1	-13	15%	0%	-1%	-2%
Cc1ccccc1C(=O)Nc1ccccc1N1CCN(C(=O)c2ccccc2)CC1	-3	-7	?	12µM*	18%	?
